Reference: the supplement of paper PMC4466140

B1: unnamed (peptide)
chain: NENKKLPPAPTVFGL
B2: unnamed (peptide)
chain: EREKALPPIPFTTTL
B3: unnamed (peptide)
chain: EEEEEHPPLPARRKS
B4: unnamed (peptide)
chain: DDEDVPPQLPTRTKS

target: SpBzz1-D2; assay: SPOT peptide array binding signal intensity (averaged, normalized) (arbitrary units (background-subtracted, floor 0; scale differs between SH3 domains)); higher = stronger binding of the SH3 domain to the peptide
In short: (§1)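 GST-fused SH3 domains from four yeast species were expressed in E. coli BL21(DE3), purified on glutathione Sepharose and incubated at 10 μg/ml overnight at 4°C in TBS-based blocking buffer on cellulose membranes carrying synthetic 15-mer peptides, with cysteines replaced by serines. Bound protein was detected with anti-GST antibody, an HRP anti-mouse secondary and luminol, then imaged and quantified with Genespotter. Binding signal is the normalized, background-subtracted spot intensity averaged over replicates, in arbitrary units that differ between domains.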

Binder | SPOT peptide array binding signal intensity
B1 | 0.25
B2 | ≤ 0
B3 | 2

target: SpCyk3; assay: as above
In short: as §1

Binder | SPOT peptide array binding signal intensity
B1 | 2.5
B2 | 3.5
B3 | ≤ 0

target: SpHof1; assay: as above
In short: as §1

Binder | SPOT peptide array binding signal intensity
B1 | 49.8
B2 | 1190
B3 | 0.5

target: SpHof1-2; assay: as above
In short: as §1

Binder | SPOT peptide array binding signal intensity
B1 | 344
B2 | 1870
B3 | 1

target: SpHof1-3; assay: as above
In short: as §1

Binder | SPOT peptide array binding signal intensity
B1 | 166
B2 | 3060
B3 | 1

target: SpHse1; assay: as above
In short: as §1

Binder | SPOT peptide array binding signal intensity
B1 | 71.8
B2 | 29.2
B3 | 1

target: SpLsb1; assay: as above
In short: as §1

Binder | SPOT peptide array binding signal intensity
B1 | 0.5
B2 | ≤ 0
B3 | 10

target: SpLsb4; assay: as above
In short: as §1

Binder | SPOT peptide array binding signal intensity
B1 | ≤ 0
B2 | 7
B3 | 7640

target: SpMyo1; assay: as above
In short: as §1

Binder | SPOT peptide array binding signal intensity
B1 | ≤ 0
B2 | 32.5
B3 | ≤ 0

target: SpNbp2; assay: as above
In short: as §1

Binder | SPOT peptide array binding signal intensity
B1 | ≤ 0
B2 | ≤ 0
B3 | 3.5

target: SpPex13; assay: as above
In short: as §1

Binder | SPOT peptide array binding signal intensity
B1 | ≤ 0
B2 | 1
B3 | ≤ 0

target: SpRvs167; assay: as above
In short: as §1

Binder | SPOT peptide array binding signal intensity
B1 | 0.333
B2 | 38.7
B3 | 1510

target: SpSla1-D1-D2; assay: as above
In short: as §1

Binder | SPOT peptide array binding signal intensity
B1 | 8
B2 | 9
B3 | ≤ 0

target: SpSla1-D3; assay: as above
In short: as §1

Binder | SPOT peptide array binding signal intensity
B1 | 1.5
B2 | 0.5
B3 | 5

target: AgAbp1; assay: as above
In short: as §1

Binder | SPOT peptide array binding signal intensity
B2 | ≤ 0
B3 | ≤ 0
B4 | ≤ 0

target: AgBbc1; assay: as above
In short: as §1

Binder | SPOT peptide array binding signal intensity
B2 | ≤ 0
B3 | 23.2
B4 | 14.5

target: AgBem1-D1; assay: as above
In short: as §1

Binder | SPOT peptide array binding signal intensity
B2 | 71
B3 | ≤ 0
B4 | 1

target: AgBzz1-D1; assay: as above
In short: as §1

Binder | SPOT peptide array binding signal intensity
B2 | 13
B3 | 9
B4 | 28

target: AgBzz1-D2; assay: as above
In short: as §1

Binder | SPOT peptide array binding signal intensity
B2 | ≤ 0
B3 | 27.5
B4 | 11.5

target: AgCyk3; assay: as above
In short: as §1

Binder | SPOT peptide array binding signal intensity
B2 | 2
B3 | ≤ 0
B4 | ≤ 0

target: AgFus1; assay: as above
In short: as §1

Binder | SPOT peptide array binding signal intensity
B2 | 5
B3 | ≤ 0
B4 | 6.5

target: AgHof1; assay: as above
In short: as §1

Binder | SPOT peptide array binding signal intensity
B2 | 132
B3 | 3
B4 | 28

target: AgHse1; assay: as above
In short: as §1

Binder | SPOT peptide array binding signal intensity
B2 | 0.5
B3 | 3.5
B4 | 17

target: AgLsb1; assay: as above
In short: as §1

Binder | SPOT peptide array binding signal intensity
B2 | 18
B3 | 20.5
B4 | 14

target: AgLsb4; assay: as above
In short: as §1

Binder | SPOT peptide array binding signal intensity
B2 | 3.5
B3 | 7880
B4 | 6150

target: AgMyo5; assay: as above
In short: as §1

Binder | SPOT peptide array binding signal intensity
B2 | ≤ 0
B3 | 0.5
B4 | 1.75

target: AgNbp2; assay: as above
In short: as §1

Binder | SPOT peptide array binding signal intensity
B2 | ≤ 0
B3 | ≤ 0
B4 | ≤ 0

target: AgRvs167; assay: as above
In short: as §1

Binder | SPOT peptide array binding signal intensity
B2 | 0.333
B3 | 61
B4 | 53.2

target: AgSho1; assay: as above
In short: as §1

Binder | SPOT peptide array binding signal intensity
B2 | 5670
B3 | 8
B4 | 10

target: AgSla1-D1-D2; assay: as above
In short: as §1

Binder | SPOT peptide array binding signal intensity
B2 | ≤ 0
B3 | 4.5
B4 | ≤ 0

target: AgSla1-D3; assay: as above
In short: as §1

Binder | SPOT peptide array binding signal intensity
B2 | ≤ 0
B3 | ≤ 0
B4 | ≤ 0

target: CaAbp1-D1; assay: as above
In short: as §1

Binder | SPOT peptide array binding signal intensity
B2 | ≤ 0
B3 | 8.5
B4 | ≤ 0

target: CaAbp1-D2; assay: as above
In short: as §1

Binder | SPOT peptide array binding signal intensity
B2 | ≤ 0
B3 | ≤ 0
B4 | ≤ 0

target: CaBbc1; assay: as above
In short: as §1

Binder | SPOT peptide array binding signal intensity
B2 | ≤ 0
B3 | 50.5
B4 | 45

target: CaBem1-D1; assay: as above
In short: as §1

Binder | SPOT peptide array binding signal intensity
B2 | 1.5
B3 | ≤ 0
B4 | 9.5

target: CaBzz1-D1; assay: as above
In short: as §1

Binder | SPOT peptide array binding signal intensity
B2 | ≤ 0
B3 | ≤ 0
B4 | ≤ 0

target: CaBzz1-D2; assay: as above
In short: as §1

Binder | SPOT peptide array binding signal intensity
B2 | 1.53e-05
B3 | ≤ 0
B4 | ≤ 0

target: CaCyk3; assay: as above
In short: as §1

Binder | SPOT peptide array binding signal intensity
B2 | ≤ 0
B3 | ≤ 0
B4 | 3

target: CaFus1; assay: as above
In short: as §1

Binder | SPOT peptide array binding signal intensity
B2 | 125
B3 | 9.5
B4 | 78

target: CaHof1; assay: as above
In short: as §1

Binder | SPOT peptide array binding signal intensity
B2 | 3
B3 | 8.5
B4 | 7.5

target: CaHse1; assay: as above
In short: as §1

Binder | SPOT peptide array binding signal intensity
B2 | 30
B3 | 13
B4 | 27

target: CaLsb1; assay: as above
In short: as §1

Binder | SPOT peptide array binding signal intensity
B2 | 0.5
B3 | 10.8
B4 | 6.5

target: CaLsb4; assay: as above
In short: as §1

Binder | SPOT peptide array binding signal intensity
B2 | ≤ 0
B3 | 5520
B4 | 6780

target: CaMyo5; assay: as above
In short: as §1

Binder | SPOT peptide array binding signal intensity
B2 | 0.5
B3 | 1.75
B4 | 2

target: CaNbp2; assay: as above
In short: as §1

Binder | SPOT peptide array binding signal intensity
B2 | ≤ 0
B3 | ≤ 0

target: CaRvs167; assay: as above
In short: as §1

Binder | SPOT peptide array binding signal intensity
B2 | 2.67
B3 | 408

target: CaRvs167-3; assay: as above
In short: as §1

Binder | SPOT peptide array binding signal intensity
B2 | 1
B3 | 6.5

target: CaSho1; assay: as above
In short: as §1

Binder | SPOT peptide array binding signal intensity
B2 | 4810
B3 | ≤ 0

target: CaSla1-D1-D2; assay: as above
In short: as §1

Binder | SPOT peptide array binding signal intensity
B2 | ≤ 0
B3 | ≤ 0

target: CaSla1-D3; assay: as above
In short: as §1

Binder | SPOT peptide array binding signal intensity
B2 | 0.5
B3 | ≤ 0

target: ScAbp1; assay: as above
In short: as §1

Binder | SPOT peptide array binding signal intensity
B2 | ≤ 0
B3 | ≤ 0

target: ScBbc1; assay: as above
In short: as §1

Binder | SPOT peptide array binding signal intensity
B2 | 1
B3 | 6.25

target: ScBem1-D1; assay: as above
In short: as §1

Binder | SPOT peptide array binding signal intensity
B2 | ≤ 0
B3 | 0.5

target: ScBzz1-D1; assay: as above
In short: as §1

Binder | SPOT peptide array binding signal intensity
B2 | ≤ 0
B3 | 16

target: ScBzz1-D2; assay: as above
In short: as §1

Binder | SPOT peptide array binding signal intensity
B2 | 2
B3 | 27.5

target: ScCyk3; assay: as above
In short: as §1

Binder | SPOT peptide array binding signal intensity
B2 | 5
B3 | ≤ 0

target: ScFus1; assay: as above
In short: as §1

Binder | SPOT peptide array binding signal intensity
B2 | 2
B3 | 4

target: ScHof1; assay: as above
In short: as §1

Binder | SPOT peptide array binding signal intensity
B2 | 66
B3 | 4.25

target: ScHse1; assay: as above
In short: as §1

Binder | SPOT peptide array binding signal intensity
B2 | ≤ 0
B3 | ≤ 0

target: ScLsb1; assay: as above
In short: as §1

Binder | SPOT peptide array binding signal intensity
B2 | ≤ 0
B3 | 444

target: ScLsb2; assay: as above
In short: as §1

Binder | SPOT peptide array binding signal intensity
B2 | ≤ 0
B3 | 17

target: ScLsb3; assay: as above
In short: as §1

Binder | SPOT peptide array binding signal intensity
B2 | ≤ 0
B3 | 9930

target: ScLsb4; assay: as above
In short: as §1

Binder | SPOT peptide array binding signal intensity
B2 | 0.5
B3 | 3690

target: ScMyo3; assay: as above
In short: as §1

Binder | SPOT peptide array binding signal intensity
B2 | ≤ 0
B3 | ≤ 0

target: ScMyo5; assay: as above
In short: as §1

Binder | SPOT peptide array binding signal intensity
B2 | ≤ 0
B3 | ≤ 0

target: ScNbp2; assay: as above
In short: as §1

Binder | SPOT peptide array binding signal intensity
B2 | ≤ 0
B3 | ≤ 0

target: ScPex13; assay: as above
In short: as §1

Binder | SPOT peptide array binding signal intensity
B2 | 86.8
B3 | 656

target: ScRvs167; assay: as above
In short: as §1

Binder | SPOT peptide array binding signal intensity
B2 | 3.5
B3 | 1940

target: ScSho1; assay: as above
In short: as §1

Binder | SPOT peptide array binding signal intensity
B2 | 7050
B3 | ≤ 0

target: ScSla1-D1-D2; assay: as above
In short: as §1

Binder | SPOT peptide array binding signal intensity
B2 | ≤ 0
B3 | 102

target: ScSla1-D3; assay: as above
In short: as §1

Binder | SPOT peptide array binding signal intensity
B2 | ≤ 0
B3 | ≤ 0

target: SpAbp1-D1; assay: as above
In short: as §1

Binder | SPOT peptide array binding signal intensity
B2 | ≤ 0
B3 | ≤ 0

target: SpBbc1; assay: as above
In short: as §1

Binder | SPOT peptide array binding signal intensity
B2 | ≤ 0
B3 | 1.5

target: SpBzz1-D1; assay: as above
In short: as §1

Binder | SPOT peptide array binding signal intensity
B2 | 61
B3 | 17
